Reference: PubChem BioAssay AID1210 (NMMLSC, 2008)
Calls of active or inactive are those of the source.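 Rule for the calls: active = blocks over 70% of labeled estradiol binding at 10 µM, or over a set limit at 100 nM; inactive = the rest.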

Target: Estrogen receptor beta (Homo sapiens) (UniProt Q92731)
Assay: displacement of fluorescent estrogen from ERbeta – cell-based, Cos7 ERbeta-GFP, flow cytometry, primary screen (AID 1210);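 note: 0% = DMSO vehicle wells and 100% = complete loss of labeled estradiol signal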
Conditions: fluorescent estrogen binding, stronger effect = higher value
[1] = ligand binding inhibition, at 0.1 µM

Estrogen receptor beta (Homo sapiens), sequence (Q92731 whole entry, looked up): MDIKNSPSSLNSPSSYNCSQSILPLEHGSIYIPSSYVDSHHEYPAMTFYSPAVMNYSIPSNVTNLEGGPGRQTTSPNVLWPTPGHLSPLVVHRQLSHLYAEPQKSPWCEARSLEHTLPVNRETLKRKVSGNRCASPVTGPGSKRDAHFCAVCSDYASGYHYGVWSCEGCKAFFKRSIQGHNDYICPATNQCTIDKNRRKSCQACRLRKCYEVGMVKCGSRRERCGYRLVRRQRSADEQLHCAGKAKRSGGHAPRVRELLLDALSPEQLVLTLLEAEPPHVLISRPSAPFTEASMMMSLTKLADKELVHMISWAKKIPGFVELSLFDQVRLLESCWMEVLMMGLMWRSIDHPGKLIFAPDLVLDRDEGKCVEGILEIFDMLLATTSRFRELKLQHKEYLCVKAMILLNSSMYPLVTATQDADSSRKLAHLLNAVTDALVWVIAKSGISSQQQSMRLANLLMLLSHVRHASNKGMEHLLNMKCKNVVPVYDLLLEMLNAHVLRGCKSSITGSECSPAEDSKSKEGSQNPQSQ

SMILES | inhibition (at 10 µM) | inhibition [1] [%]
Cc1cc(C2(c3ccc(O)c(C)c3)OC(=O)c3ccccc32)ccc1O | 73% (active) | 29
CN=c1scc(C)n1/N=C/c1ccc(O)cc1O | 58% (inactive) | 6
O=C(O)c1cc(Cl)c2c(c1)[C@@H]1C=CC[C@@H]1[C@H](c1ccc(S(=O)(=O)N3CCOCC3)cc1)N2 | 45% (inactive) | 8
O=S(=O)(NCc1csc(-c2cccnc2)n1)c1cccs1 | 34% (inactive) | 21
COC(=O)c1c(NC(=O)Cc2cccs2)sc2c1CCCC2 | 41% (inactive) | 18
Cc1cc(N)ccc1N=Nc1c(C)n(C)n(-c2ccccc2)c1=O | 15% (inactive) | 31
COC(=O)c1cc(-c2c(C)oc3cc(O)ccc3c2=O)c(C)o1 | 12% (inactive) | 1
COc1cc(OC)cc(C(=O)NC2CCN(C(=O)N3c4ccccc4Sc4ccccc43)CC2)c1 | 21% (inactive) | 16
CC1(N2CCOCC2)CC2(O)C(=[N+]1[O-])CCc1nonc12 (centres undefined) | 49% (inactive) | 62
O=C(Cc1cccs1)Nc1ccc(S(=O)(=O)Nc2ncccn2)cc1 | 62% (inactive) | 1
Cc1sc2ncnc(SCC(=O)NC(=O)NCc3ccco3)c2c1C | 47% (inactive) | 14
CCOC(=O)C1CCCN(C(=O)c2ccc(CS(=O)(=O)c3ccc(C)cc3)o2)C1 (centres undefined) | 55% (inactive) | 21
COc1ccc(OC)c(C(=O)CSc2nnc(-c3ccc(OC)c(OC)c3)o2)c1 | 49% (inactive) | 12
O=C1N/C(=C\c2ccc(O)cc2)C(=O)c2ccccc21 | 21% (inactive) | 1
O=C(COC(=O)c1ccccc1Oc1ccccc1)NCc1ccco1 | 16% (inactive) | 65
O=C(Cn1nnc(-c2ccc3c(c2)OCO3)n1)NCc1ccco1 | 46% (inactive) | 24
COc1ccc(-c2ccc(=O)[nH]n2)cc1 | 0% (inactive) | 16
Cc1ccc(N=Cc2c(O)n(-c3ccc4c(c3)OCO4)c(=O)c3ccccc23)cc1 | 15% (inactive) | 21
O=C(Nc1ccc2oc(-c3ccc4ccccc4c3)nc2c1)c1cccs1 | 42% (inactive) | 36
C[C@]12CC[C@@H]3c4ccc(O)cc4C(=O)C[C@H]3[C@@H]1CC[C@@H]2O | 45% (active) | 89
c1coc(-c2nn3c(-c4ccco4)nnc3s2)c1 | 37% (inactive) | 28

SMILES | inhibition (at 10 µM) | inhibition [1] [%]
O=C(O)C1Nc2c(O)cc(Cl)c([N+](=O)[O-])c2C2C=CCC12 (centres undefined) | 31% (inactive) | 18
O=C(Nc1cnn(C23CC4CC(CC(C4)C2)C3)c1)c1cnn2c(C(F)(F)F)cc(-c3ccco3)nc12 | 26% (inactive) | 20
Cc1ccsc1/C=C(\C(=O)c1ccc(OC(C)C)cc1)c1nc2ccccc2o1 | 34% (inactive) | 60
CN(CC(=O)NC(=O)NCc1ccco1)Cc1nc2ccccc2c(=O)[nH]1 | 14% (inactive) | 53
CCN(CC)CCCNC(=O)c1nn(-c2ccccc2OC)c(=O)c2ccccc12 | 40% (inactive) | 19
O=C(Nc1cc(C(F)(F)F)ccc1N1CCOCC1)C1Cc2ccccc2CN1C(=O)c1ccco1 (centres undefined) | 73% (active) | 13
C=CCn1c(SCC(=O)NC(=O)NCc2ccco2)nc2sc(CC)cc2c1=O | 33% (inactive) | 10
Cc1nc2ccccc2c(=O)n1/N=C/c1c(O)ccc2oc3c(c12)CCCC3 | 47% (inactive) | 34
O=C1C2CC=C(Cl)CC2C(=O)N1CCCCCCN1C(=O)C2CC=C(Cl)CC2C1=O (centres undefined) | 28% (inactive) | 36
Cc1cc(-c2nnc3sc(-c4ccc(Cl)cc4Cl)nn23)n[nH]1 | 32% (inactive) | 38
COCCNC(=O)c1c(N)n(/N=C/c2cccs2)c2nc3ccccc3nc12 | 29% (inactive) | 32
CCc1oc2ccccc2c1C(=O)c1cc(Br)c(O)c(Br)c1 | 45% (inactive) | 9
O=C(c1cccs1)N1N=C(c2ccccc2)CC1c1ccc(O)cc1 (centres undefined) | 69% (inactive) | 23
Oc1cccc(-c2nc3ccc4ccccc4c3c3c2CCC3)c1 | 39% (inactive) | 21
CCc1ccc(Nc2nc(N)nc(CSc3nnnn3-c3ccccc3)n2)cc1 | 67% (inactive) | 8
CCOc1cccc2cc(-c3cn4cc(C)ccc4n3)c(=O)oc12 | 27% (inactive) | 16
Oc1ccccc1-c1nnc(SCCN2CCOCC2)n1Cc1ccccc1 | 32% (inactive) | 41
COc1cc2c(cc1O)C(Cc1ccc(O)cc1)NCC2 (centres undefined) | 72% (active) | 11
COc1cc(-c2nc3ccc4ccccc4c3c3c2CCC3)ccc1O | 0% (inactive) | 59
Cc1cc(C(=O)Nc2sc3c(c2C#N)CCC3)no1 | 46% (inactive) | 23
O=Cc1cn(-c2ccccc2)nc1-c1cc2c(ccc3ccccc32)oc1=O | 39% (active) | 81

SMILES | inhibition (at 10 µM) | inhibition [1] [%]
O=C(Nc1nccs1)c1ccc2nccnc2c1 | 36% (inactive) | 25
CCOC(=O)N1CCN(S(=O)(=O)c2ccc(C(=O)Nc3nc4ccc(F)cc4s3)cc2)CC1 | 69% (inactive) | 39
Cc1nc2ccc(C(=O)O)cc2[nH]1 | 31% (inactive) | 47
Cc1noc(C)c1COc1ccc(C(=O)OCC(=O)N2c3ccccc3NC(=O)C2(C)C)cc1 | 42% (inactive) | 30
COc1ccc(C(=O)N/N=C(\C)c2ccc3c(c2)C2C=CCC2C(c2ccccc2)N3)cc1 (centres undefined) | 67% (active) | 66
Cc1ccc(-c2cc(C(=O)NCc3ccco3)c3ccccc3n2)o1 | 36% (inactive) | 47
O=C(CSc1nnc(-c2ccc(O)cc2)n1Cc1ccccc1)NNC(=O)c1ccc(Br)cc1 | 31% (inactive) | 30
Clc1ccc2c(c1)[C@H]1OCC[C@H]1[C@@H](c1ccco1)N2 | 0% (inactive) | 4
COc1ccc(C2Nc3ccccc3C(=O)N2Cc2ccccc2)cc1Cn1nnc2ccccc21 (centres undefined) | 38% (inactive) | 45
COc1ccc(N2Cc3cccc(C(=O)N4CCN(C(=O)c5ccco5)CC4)c3C2=O)cc1 | 29% (inactive) | 27
Cc1cc(C)c2c(c1)[C@@H]1C=CC[C@@H]1[C@H](c1ccc(S(=O)(=O)N3CCOCC3)cc1)N2 | 35% (inactive) | 48
O=C(NNC(=O)c1ccc(SCC2CCCO2)c([N+](=O)[O-])c1)c1ccc(Cl)c([N+](=O)[O-])c1 (centres undefined) | 0% (inactive) | 4
CC(=O)Nc1ccc(OC(=O)CC2SC(=O)NC2=O)cc1 (centres undefined) | 59% (active) | 66
Cc1nn(-c2ccccc2)c(C)c1NC(=O)Cc1cccs1 | 67% (inactive) | 25
O=C(Cc1cccs1)Nc1ccccn1 | 39% (inactive) | 10
Nc1cc2sc(-c3ccc(C(=O)O)cc3)nc2cc1Cl | 22% (inactive) | 44
Nc1ccc(-n2cnc3cc([N+](=O)[O-])ccc32)cc1 | 34% (inactive) | 12
CCn1c2ccccc2c2cc(NC(=O)CSc3nnc(-c4ccc(OC)cc4)n3N)ccc21 | 57% (inactive) | 24
Cc1cc(O)ccc1C1(c2ccc(O)cc2C)OC(=O)c2ccccc21 | 36% (inactive) | 10
Cc1nn(-c2ccccc2)c2sc(C(=O)c3c(N)n(C)c(=O)n(C)c3=O)cc12 | 22% (inactive) | 32
c1coc(-c2nnc3sc(Cc4cccs4)nn23)c1 | 5% (inactive) | 53

SMILES | inhibition (at 10 µM) | inhibition [1] [%]
O=C(O)c1ccc(NS(=O)(=O)c2ccc3c(c2)C2C=CCC2C(c2ccccc2F)N3)cc1 (centres undefined) | 7% (inactive) | 9
O=C(NC1CCN(C(=O)N2c3ccccc3Sc3ccccc32)CC1)c1ccccc1Cl | 18% (inactive) | 23
CC(C)(C)OC(=O)N1CCN(c2ccc(NC(=O)Cn3nnc(-c4ccccc4)n3)cc2)CC1 | 64% (inactive) | 6
O=C(c1cc2ncc(Br)cn2n1)N1CCN(C(=O)c2ccco2)CC1 | 62% (active) | 67
Cc1noc(C)c1COC(=O)c1cc2c3ccccc3n(C)c2s1 | 59% (inactive) | 4
Cc1ccc(-c2n[nH]c(=S)n2/N=C/C=C\c2ccccc2[N+](=O)[O-])cc1 | 74% (active) | 4
CSc1nc2c(c(=O)[nH]1)C(c1cccs1)C1=C(CCCC1=O)N2 (centres undefined) | 71% (active) | 33
COc1cc2c3c(c1)/C(=C1/SC(NC(C)=O)=NC1=O)C(=O)N3C(C)(C)C=C2C | 37% (inactive) | 4
CCOC(=O)c1c(C)[nH]c(C)c1C(=O)CSc1nnc(-c2cc(OC)c(OC)c(OC)c2)o1 | 69% (inactive) | 7
O=C(Nc1ccc2c(c1)nc1n2CCSC1)c1ccco1 | 57% (inactive) | 31
Cc1cnc(C(=O)OCC(=O)c2csc(N3CCCCC3)n2)cn1 | 47% (inactive) | 23
c1ccc(-c2nnc3sc(Cc4cccs4)nn23)cc1 | 18% (inactive) | 20
Cc1ccnc(NS(=O)(=O)c2ccc(NC(=O)Cc3cccs3)cc2)n1 | 38% (inactive) | 47
C[C@]12CC[C@@H]3c4ccc(O[C@@H]5O[C@H](C(=O)O)[C@@H](O)[C@H](O)[C@H]5O)cc4CC[C@H]3[C@@H]1C[C@@H](O)[C@@H]2O | 52% (inactive) | 15
CCc1ccc(-c2nn(-c3ccccc3)cc2CSC(=N)N)cc1 | 76% (active) | 71
O=C(COC(=O)c1ccccc1)NCc1ccco1 | 67% (inactive) | 16
COc1ccc(Cc2nnc(NC(=O)Cc3cccs3)s2)cc1 | 17% (inactive) | 29
COc1cc(/C=N/N2CCN(C3c4ccccc4-c4ccccc43)CC2)ccc1O | 39% (inactive) | 10
CC(=O)N1c2ccc(Cl)cc2C2C=CCC2C1c1cccc2ccccc12 (centres undefined) | 51% (inactive) | 6
